# 14-3-3g Raf: modulators of 14-3-3 gamma protein binding, primary screen, biochemical, fluorescence polarization; 14-3-3 protein gamma (Homo sapiens), P61981; FP, 14-3-3gamma / TMR-pS259-Raf peptide binding; inhibition, % at 40 µM; 160,000 tested, 0.19% active; in the data active = inhibition above about 30%;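 note: 0% = protein plus tracer without compound and 100% = blank with tracer alone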
# Target sequence (P61981 whole entry, looked up): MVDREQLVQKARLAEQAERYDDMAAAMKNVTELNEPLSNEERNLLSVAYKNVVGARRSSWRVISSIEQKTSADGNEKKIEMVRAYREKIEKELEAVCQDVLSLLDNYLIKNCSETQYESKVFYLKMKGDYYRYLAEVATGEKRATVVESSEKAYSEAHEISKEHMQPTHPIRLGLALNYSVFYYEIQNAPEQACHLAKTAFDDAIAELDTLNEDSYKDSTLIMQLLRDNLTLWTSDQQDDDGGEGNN
# * = called active by the depositor. Only a selection was taken, and hits are over-represented in it overall.
SMILES,14-3-3g Raf
O=C1c2ccc([N+](=O)[O-])c3c([N+](=O)[O-])ccc(c23)C(=O)N1c1ccc(O)cc1,43*
CC(=O)N(C)c1ccc(N2CCOCC2)c2c1C(=O)c1ccccc1C2=O,-15
CCCCCn1c2ccccc2c2nc3ccccc3nc21,-3
CS(=O)(=O)Nc1ccc(C2=NN(S(C)(=O)=O)C(c3ccc(F)cc3)C2)cc1 (stereo not drawn),-176
Cc1cccc(C2Nc3ccccc3-c3nnc(SCc4ccccc4F)nc3O2)n1 (stereo not drawn),22
Cc1nnc(-c2ccccc2)nn1,86*
O=C(c1ccc(F)cc1)c1cccnc1,66*
CCCCSc1nnc2c(n1)OC(c1ccccc1OC)Nc1ccccc1-2 (stereo not drawn),-1
O=C(CN1C(=O)C2C3C=CC(C3)C2C1=O)Nc1nccs1 (stereo not drawn),-10
C=CCSc1nnc2c(n1)OC(c1ccc(C)cc1)Nc1ccccc1-2 (stereo not drawn),33*
Cc1ccc(Nc2cc(Cl)c3nonc3c2[N+](=O)[O-])cc1C,-11
CC(Cc1ccc(O)c(O)c1)C(C)Cc1ccc(O)c(O)c1 (stereo not drawn),60*
CCN(CCNC(=O)CN1C(=O)COc2ccccc21)c1ccccc1,0
CCS(=O)(=O)N1N=C(c2ccc(NS(C)(=O)=O)cc2)CC1c1ccc(C)cc1 (stereo not drawn),-212
Cc1ccc2oc(-c3cccc(N=Cc4cc5c(cc4[N+](=O)[O-])OCO5)c3)nc2c1,-24
CC(C)Oc1ccc(OCCn2cc(C#N)c3ccccc32)cc1,-9
COc1ccc(N2C(=O)C(=O)/C(=C(/O)c3ccc(Br)cc3)C2c2ccc([N+](=O)[O-])cc2)cc1 (stereo not drawn),1
COc1ccc(Oc2cc([N+](=O)[O-])cc3c2C(=O)Nc2cc(Cl)ccc2O3)cc1,-88
CC1=CC(C#N)(C#N)C(C#N)(C#N)C(c2ccccc2)N1 (stereo not drawn),73*
O=[N+]([O-])c1cc(Cl)cc(C=Nc2ccc(Cl)c(-c3nc4ccccc4o3)c2)c1O,-21
O=C(C[n+]1cccc(Br)c1)c1ccccc1,3
Cc1ccc(S(=O)(=O)NC(CC(=O)O)C(C)C)cc1 (stereo not drawn),-1
CC(C)Sc1nc(SC(C)C)c2c3c(sc2n1)COC(C)(C)C3,-9
CCn1c2ccccc2c2nc3cc4ccccc4cc3nc21,116*
O=C(Nc1cccc(F)c1)N1CCN(c2ccccn2)CC1,5
SMILES,14-3-3g Raf
COc1ccccc1OCCn1c(SCc2ccccc2)nc2ccccc21,1
Cc1ccc(S(=O)(=O)Nc2ccc3oc(C)c(C(=O)OC(C)C)c3c2)cc1,-13
CCOC(=O)c1c(NC(C)=O)sc(C(=O)Nc2ccc(C)c(Cl)c2)c1C,-1
Nc1c(C(=O)NCCc2ccccc2)sc2nc(-c3ccccc3)cc(C(F)(F)F)c12,-2
C=CCn1c(-c2ccc(Cl)cc2)csc1=Nc1ccccc1,-3
O=C1C(Nc2ccccc2)=CC(=NS(=O)(=O)c2cccs2)c2ccccc21,-79
COc1cc(C=Nc2ccc(NC(C)=O)cc2)cc(OC)c1OC,-1
Oc1ccc(N=Cc2ccc(OCc3ccccc3)cc2)cc1,35*
COc1ccccc1C1Nc2ccc(C(=O)O)cc2C2C=CCC21 (stereo not drawn),-75
CC(=O)Nc1ccc(N=Cc2c(OC(=O)c3cccc4ccccc34)ccc3ccccc23)cc1,3
CCOC(=O)c1cnc2c(-c3ccccc3)cnn2c1-c1ccccc1,-2
O=C(CSc1nnc(-c2cccnc2)n1Cc1ccccc1)c1ccc(Br)cc1,-9
Oc1ccc2ccccc2c1C=Nc1cccn2cc(-c3ccccc3)nc12,93*
CC1(C)Cc2c(c(N3CCCCC3)nc3sc(C#N)c(N)c23)CO1,7
Cc1cccc(N2CCN(C(=O)CCC(=O)Nc3ccc4nc(N5CCCCC5)cc(C)c4c3)CC2C)c1 (stereo not drawn),-1
OC(CN1CCCCC1)CN(c1ccccc1)c1ccccc1 (stereo not drawn),-6
COCCCNC(=O)c1c[nH]c2ccc(S(=O)(=O)N(C)c3c(C)cccc3C)cc2c1=O,-10
COc1ccc(C2NC(=O)NC(C)=C2C(=O)OCCOc2ccccc2)cc1OC (stereo not drawn),3
Cc1c(C(=O)Nc2ccc(Cl)cc2)sc2ncn(C)c(=O)c12,-5
Cc1ccccc1N(C)S(=O)(=O)c1ccc2[nH]cc(C(=O)NCC3CCCO3)c(=O)c2c1 (stereo not drawn),-6
CN1CCN(c2ccc([N+](=O)[O-])cc2S(=O)(=O)N2CCCC2)CC1,39*
CCCOc1ccc(C(=O)Nc2ccc3nn(-c4ccc(Cl)cc4)nc3c2)cc1,-4
Cc1ccc(C)c(NC(=O)C2(C)CC3c4ccccc4C2c2ccccc23)c1 (stereo not drawn),2

# Compound activity: PubChem BioAssay, Emory University Molecular Libraries Screening Center
